Among the data in PubChem BioAssay (NCATS) are Potency and z-score values, retold here.

Structures are written as SMILES. Results filed as inconclusive are left out. Calls of active or inactive are those of the source. The call rests on the fitted dose curve.

This test is described as follows: qHTS for identification of novel therapeutic agents for treatment of microphthalmiaassociated transcription factor (MiT) renal cell carcinoma (RCC) (AID 1963991). As to conditions: CellTiter-Glo, 48 h; for z-score: stronger effect = lower value. The text has this: PI: Marston Linehan Ph.D.
Urologic Oncology Branch, Center for Cancer Research (CCR)
National Cancer Institute (NCI), National Institute of Health (NIH), Bethesda, Maryland
MiT-Renal Cell Carcinoma (RCC) is characterized by genomic translocations involving microphthalmia-associated transcription factor (MiT) family members TFE3, TFEB, or MITF. MiT-RCC represents a specific subtype of sporadic RCC that is predominantly seen in young patients and can present with heterogeneous histological features making diagnosis challenging. Moreover, the disease biology of this aggressive cancer is poorly understood and there is no accepted standard of care therapy for patients with advanced disease. Tumor-derived cell lines have been established from human TFE3-RCC providing useful models for preclinical studies. TFE3-RCC tumor derived cell lines and their tissues of origin were characterized by IHC and gene expression analyses. An unbiased high-throughput drug screen was performed to identify novel therapeutic agents for treatment of MiT-RCC. Potential therapeutic candidates were validated in in vitro and in vivo preclinical studies. Mechanistic assays were conducted to confirm the on-target effects of drugs. The results of a high-throughput small molecule drug screen utilizing three TFE3-RCC tumor-derived cell lines identified five classes of agents with potential pharmacological efficacy, including inhibitors of phosphoinositide-3-kinase (PI3K) and mechanistic target of rapamycin (mTOR), and several additional agents, including the transcription inhibitor Mithramycin A. Upregulation of the cell surface marker GPNMB, a specific MiT transcriptional target, was confirmed in TFE3-RCC and evaluated as a therapeutic target using the GPNMB-targeted antibody-drug conjugate CDX-011. […] The results of the high-throughput drug screen and validation studies in TFE3-RCC tumor-derived cell lines have provided in vitro and in vivo preclinical data supporting the efficacy of the PI3K/mTOR inhibitor.
SEQUENCE No. (e.g., 1, 2, 3, etc.); […] (e.g., Cells, Incubation, Reagent, etc.); VALUE; DESCRIPTION.
1; Cells; 3 uL; white, solid-bottom Grenier assay plate.
2; Compounds; 23 nL; Kalypsis pin-tool (Wako USA).
3; Incubation; 48 hr; 37 C, 5% CO2, 95% humidity.
4; Reagent; 3 uL; CellTiter-Glo reagent (Promega).
5; Incubation; 15 min; room temperature.
6; Detection; Luminescence; ViewLux plate reader (PerkinElmer).
NOTES (numbers refer to Sequence numbers above)
1. Quantitative high-throughput screening (qHTS) of 1912 pharmacologically defined small molecule compounds was conducted on three TFE3-fusion cell lines bearing three different fusion partners (UOK109, UOK124, UOK145). Briefly, 500 cells in complete growth media were plated into white, solid-bottom, 1536-well tissue culture treated plates (Grenier Cat. 789173-F) using a Multidrop Combi cassette dispenser.
2. Twenty-three nanoliter of 1912 pharmacologically defined small molecule compounds of the NCATS Mechanism Interrogation PlatE (MIPE) version 4.0 were added to each assay plate using a Pintool Dispenser (Wako) equipped with 1536 pin head.
3. Plates were covered with stainless steel gasketed lids and incubated for 48 hours at standard cell culture conditions.
4. Viability was assessed by adding 3uL of CellTiter-Glo detection reagent (Promega).
5. Plates were covered with gasket lids and incubated for 15 minutes at room temperature.
6. Luminescence was measured on a ViewLux plate reader (PerkinElmer). Post-screen data processing used DMSO controls as 100% viability and empty wells as 0% viability and dose response curve fitting was done for all 11 concentrations for each compound.
(In general: In qHTS, concentration-response curves come from the screen itself.)

The mark [1] stands for this setting: TFE3-RCC UOK109 viability, measured here: UOK109 Z-AUC.
[2] abbreviates: TFE3-RCC viability, measured here: UOK124 Z-AUC.
[3] abbreviates: TFE3-RCC viability, measured here: UOK145 Z-AUC.
Potency means the concentration at half of the fitted maximal effect.

For the molecule `Cc1ccccc1-n1c(Cn2ncc3c(N)ncnc32)nc2cccc(C)c2c1=O`, the Potency (TFE3-RCC UOK109 viability) was 52.6 nM (active). This molecule also returned a z-score under setting [1] of -1.3, a z-score under setting [2] of -1.03 and a z-score under setting [3] of -1.02.

As to `O=c1[nH]c2ccc(Cl)cc2c(N[C@@H]2CN3CCC2CC3)c1-c1nc2ccccc2[nH]1`, the Potency (TFE3-RCC UOK109 viability) was 3720 nM (active). Further, the z-score is, setting by setting: under setting [1], -0.938; under setting [2], -2.71; under setting [3], -1.04.

Consider `c1ccc2c(CN3CCNCC3)cccc2c1`, for which the z-score is, setting by setting: under setting [1], 0.545; under setting [2], 0.291; under setting [3], 0.833.

For the molecule `C[C@@H]1[C@H](O)[C@@H](C)C=CC=CCCC=CC=CC=CC=C[C@H](O[C@H]2O[C@@H](C)[C@H](O)[C@@H](N)[C@@H]2O)CC2O[C@](O)(C[C@@H](O)[C@H](O)CC[C@@H](O)C[C@@H](O)C[C@@H](O)CC(=O)O[C@H]1C)C[C@H](O)[C@H]2C(=O)O`, the z-score was 0.777 under setting [1], 0.659 under setting [2] and -1.57 under setting [3].

Regarding `c1cc2c(cc1[C@H]1OC[C@H]3[C@H]1CO[C@H]3c1ccc3c(c1)OCO3)OCO2`, the z-score reads like this: under setting [1], 0.442; under setting [2], 0.255; under setting [3], 0.142.

Consider `COc1ccc(CC2NCCc3cc(OC)c(OC)cc32)cc1OC` (stereo unspecified), for which the z-score worked out at 0.368 under setting [1], 0.055 under setting [2] and 0.8 under setting [3].

Turning to `O=S(=O)(F)Cc1ccccc1`, the z-score was 0.128 under setting [1], -1.89 under setting [2] and 0.531 under setting [3].

In the case of `CCOP(=O)(OCC)C(C)NC(=O)N(CCCl)N=O` (stereo unspecified), the z-score reads like this: under setting [1], 0.0132; under setting [2], -0.441; under setting [3], 0.402.

As for `CSCC[C@@H](NC(=O)[C@@H](Cc1ccccc1)NC(=O)CNC(=O)CNC(=O)[C@@H](N)Cc1ccc(O)cc1)C(=O)O`, the z-score under setting [1] turned out to be 0.576, the z-score under setting [2] amounted to 0.642 and the z-score under setting [3] turned out to be 1.12.

For the molecule `CCOC(=O)c1cncn1[C@H](C)c1ccccc1`, the z-score runs as follows: under setting [1], 1.85; under setting [2], 0.442; under setting [3], 0.512.

In the case of `COC(=O)[C@@H](N)CCCN=C(N)N[N+](=O)[O-]`, the z-score was found to be 0.59 under setting [1], 0.788 under setting [2] and 2.13 under setting [3].

Take `C[C@H]([C@H](O)CCC(C)(C)O)[C@H]1CC[C@@]2(O)C3=CC(=O)[C@@H]4C[C@@H](O)[C@@H](O)C[C@]4(C)[C@@H]3CC[C@]12C`: the z-score is, setting by setting: under setting [1], 0.847; under setting [2], 0.683; under setting [3], -2.52.

In the case of `Clc1ccccc1C(c1ccccc1)(c1ccccc1)n1cccn1`, the z-score was -0.446 under setting [1], 0.841 under setting [2] and -1.28 under setting [3].
